According to PubChem BioAssay (NCI):
Compounds without any hit were thinned out: in the full panel of roughly 83,000, 20% have a hit.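 The endpoint reported here, percent growth, reads 100 for growth as untreated, 0 for no net growth and -100 for all cells dead.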 Values without a mark were called inactive. Activity calls are given as the source filed them. The calls were made as follows: active = growth percent below 10; inactive = the rest.

System: MDA-MB-468 breast
Assay: NCI-60 one-dose screen, 48 h (100 = growth as untreated, 0 = no growth, -100 = all killed)
Settings: 10 µM unless noted

SMILES | growth
CCCn1cnc2c1c(=O)n(CCCCC(C)=O)c(=O)n2C | 107%
O=C(COc1cccc2cccnc12)Nc1ccc(C(=O)/C=C/c2ccc(Cl)cc2)cc1 | 89.3%
COc1cc2nnc3c4cccnc4[nH]c3c2cc1OC | -69.9% (active)
CN(C)CCC=C1c2ccccc2C(C)(C)c2ccccc21 | 56.6%
Cn1cc(-c2nn3cc(-c4ccccc4)nc3s2)c2ccccc21 | 71.5%
O=C(CI)NCCNc1cccc2c(S(=O)(=O)O)cccc12 | 100%
COc1cc(/C=C/c2cc(/C=C/c3ccc(O)c(OC)c3)n(C(=O)Nc3ccccc3Cl)n2)ccc1O | -24.2% (active)
CN1CCN(CC#CCOC(=O)CNC(=O)[C@]23CCC(C)(C)C[C@H]2C2=CC[C@@H]4[C@@]5(C)CC[C@H](O)C(C)(C)[C@@H]5CC[C@@]4(C)[C@]2(C)CC3)CC1 | 97.5%
COc1ccc(-c2cnnn2-c2nonc2-n2cccc2)cc1OC | 40.1%
Nc1nnc(-c2ccc3ccccc3c2O)o1 | 96.5%
COc1ccc(CSc2nc3cc(OC)c(OC)cc3c(=O)n2-c2ccc(Cl)cc2)cc1 | 103%
COc1ccc(/C=C(\C#N)n2nnc3cc(F)c(F)cc32)cc1 | 8.69% (active)
O=c1cn[nH]c2ccc(Br)cc12 | 109%
CCCC[N+](C)(N)CCCC | 106%
CCc1ccc(/C(C#N)=C/C=C/c2ccccc2)cc1 | -13.9% (active)
COC(=O)c1c2c(c(C)[n+]([O-])c1C)C(=O)C=C(NCc1cccc(Cl)c1)C2=O | -66.3% (active)
COc1ccc(-c2nc3ncccn3c2-c2nnc(-c3ccc(F)cc3)o2)cc1 | 100%
O=C1CCCN1C1CCN(Cc2cc3ccccc3[nH]c2=O)c2ccccc21 (stereo not drawn) | 83.5%
S=C1NCc2cncnc2N1 | 99.7%
COC(=O)/C(CCC=C(C)C)=C1\[C@@H](OC(C)=O)C[C@@]2(C)[C@H]1C[C@@H](O)[C@H]1[C@@]3(C)CC[C@H](NCCO)[C@@H](C)[C@@H]3CC[C@@]12C | 104%
CCOC(=O)C1(C)CCCC1N (stereo not drawn) | 99.2%
CC[C@]1(O)C[C@@H]2CN(Cc3c([nH]c4ccccc34)[C@@](C(=O)OC)(c3cc4c(cc3OC)N(C)[C@H]3[C@@](O)(C(=O)OC)[C@H](OC(C)=O)[C@]5(CC)[C@@H]6C[C@@H]6CN6CC[C@]43[C@@H]65)C2)C1 | 8.25% (active)
C#C[C@]1(O)CC[C@H]2[C@@H]3CC=C4c5sc(-c6ccccn6)nc5CC[C@]4(C)[C@H]3CC[C@@]21C | 89.2%
